Measured values taken from the supplement of paper PMC6897291.
Where a name gives a salt, the structure may show the parent alone.

System: RIVA
Test: growth inhibition by drug alone (1 - RLU/untreated control) (fraction); higher = stronger inhibition
Settings: 100 nM; time (day): 4; 177Lu-lilotomab satetraxetan 0 ug/ml
In short: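 Compound doses on the pre-printed Selleck Cambridge Cancer Compound library plates were 10/100 nM for RIVA cells and 10/1,000 nM for U-2932 cells, seeded at 3,000 cells/well. Before seeding, cells were washed after 18 h with or without a radiolabelled anti-CD37 antibody conjugate (~600 MBq/mg; 0.5 µg/ml RIVA, 1 µg/ml U-2932). Growth inhibition was derived from RealTime-Glo luminescence relative to untreated no-drug control wells. Readings were taken daily starting on day 3, each after 1 h at 37°C, and each well's RLU was divided by the mean of 48 such wells per plate and subtracted from 1.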

| SMILES | growth inhibition by drug alone |
| --- | --- |
| Nc1nc2[nH]cc(CCc3ccc(C(=O)N[C@@H](CCC(=O)O)C(=O)O)cc3)c2c(=O)[nH]1 [Pemetrexed] | -0.377 |
| COc1cc2nccc(Oc3ccc(NC(=O)Nc4cc(C)on4)c(Cl)c3)c2cc1OC [Tivozanib (AV-951)] | 0.104 |
| CCC(=O)N1CCN(c2ccc(-n3c(=O)ccc4cnc5ccc(-c6cnc7ccccc7c6)cc5c43)cc2C(F)(F)F)CC1 [Torin 1] | 0.37 |
| COc1cccc2c1C(=O)c1c(O)c3c(c(O)c1C2=O)C[C@@](O)(C(=O)CO)C[C@@H]3O[C@H]1C[C@H](N)[C@@H](O)[C@H](C)O1 [Epirubicin Hydrochloride] | 0.719 |
| Clc1ccc(Nc2nnc(Cc3ccncc3)c3ccccc23)cc1 [Vatalanib dihydrochloride (PTK787)] | -0.0658 |
| COc1cc2nccc(Oc3ccc(NC(=O)C4(C(=O)Nc5ccc(F)cc5)CC4)cc3)c2cc1OC [XL-184 free base (Cabozantinib)] | -0.0966 |
| C[C@@H](O[C@H]1OCCN(Cc2n[nH]c(=O)[nH]2)[C@H]1c1ccc(F)cc1)c1cc(C(F)(F)F)cc(C(F)(F)F)c1 [Aprepitant (MK-0869)] | -0.342 |
| COc1cc2c(cc1O)CC[C@@H]1[C@@H]2CC[C@]2(C)[C@@H](O)CC[C@@H]12 [2-Methoxyestradiol] | -0.529 |
| CNCc1ccc(-c2[nH]c3cc(F)cc4c3c2CCNC4=O)cc1 | -0.0204 |
| CC[C@@]1(O)C(=O)OCc2c1cc1n(c2=O)Cc2cc3c(CN(C)C)c(O)ccc3nc2-1 [Topotecan HCl] | 0.808 |
| Nc1cc(C(F)(F)F)c(-c2cc(N3CCOCC3)nc(N3CCOCC3)n2)cn1 | -0.324 |
| CC(C)(C)c1ccc(S(=O)(=O)/C=C/C#N)cc1 | -0.063 |
| C[C@]1(c2nc3c(C(N)=O)cccc3[nH]2)CCCN1 [ABT-888 (Veliparib)] | -0.238 |
| Cc1ccc(NC(=O)c2ccc(CN3CC[C@H](N(C)C)C3)c(C(F)(F)F)c2)cc1Nc1nccc(-c2cncnc2)n1 [Bafetinib (INNO-406)] | -0.213 |
| C[C@]12CC[C@@H]3c4ccc(O)cc4CC[C@H]3[C@@H]1CCC2=O [Estrone] | -0.269 |
| O=C(c1ccc(OCCN2CCCCC2)cc1)c1c(-c2ccc(O)cc2)sc2cc(O)ccc12 [Evista (Raloxifene Hydrochloride)] | -0.0819 |
| CCN(CC)CCNC(=O)c1c(C)[nH]c(/C=C2\C(=O)Nc3ccc(F)cc32)c1C [Sunitinib Malate (Sutent)] | -0.315 |
| CCOc1ccc(Nc2nc(-c3c(C)nc4ccccn34)cs2)cc1 | 0.948 |
| C=CC(=O)N1CCC[C@@H](n2nc(-c3ccc(Oc4ccccc4)cc3)c3c(N)ncnc32)C1 | 0.908 |

| SMILES | growth inhibition by drug alone |
| --- | --- |
| CS(=O)(=O)c1cccc(CNc2nc(Nc3ccc4c(c3)CCC(=O)N4)ncc2C(F)(F)F)c1 | -0.126 |
| CC(NC(=O)c1ccccc1/N=C/c1c(O)ccc2ccccc12)c1ccccc1 (stereo not drawn) [Sirtinol] | -0.00311 |
| CN(Cc1cnc2nc(N)nc(N)c2n1)c1ccc(C(=O)N[C@@H](CCC(=O)O)C(=O)O)cc1 [Abitrexate (Methotrexate)] | -0.184 |
| OCCn1cc(-c2cnc3nnn(Cc4ccc5ncccc5c4)c3n2)cn1 | -0.278 |
| COc1cc(Nc2ncc(F)c(Nc3ccc4c(n3)NC(=O)C(C)(C)O4)n2)cc(OC)c1OC [R406(free base)] | -0.333 |
| COc1cccc2c1C(=O)c1c(O)c3c(c(O)c1C2=O)C[C@@](O)(C(=O)CO)C[C@@H]3O[C@H]1C[C@H](N)[C@H](O)[C@H](C)O1 [Doxorubicin (Adriamycin)] | 0.794 |
| CN(NC(=O)CC(=O)NN(C)C(=S)c1ccccc1)C(=S)c1ccccc1 [Elesclomol] | 0.976 |
| CN(C)CCOc1ccc(/C(=C(/CCCl)c2ccccc2)c2ccccc2)cc1 [Toremifene Citrate (Fareston, Acapodene)] | 0.0479 |
| CN1CCN(CCOc2cc(OC3CCOCC3)c3c(Nc4c(Cl)ccc5c4OCO5)ncnc3c2)CC1 [Saracatinib (AZD0530)] | -0.418 |
| CC(C)C[C@H](NC(=O)[C@H](Cc1ccccc1)NC(=O)c1cnccn1)B(O)O [Bortezomib (Velcade)] | 0.978 |
| Cn1cncc1[C@@](N)(c1ccc(Cl)cc1)c1ccc2c(c1)c(-c1cccc(Cl)c1)cc(=O)n2C [Tipifarnib (Zarnestra)] | -0.124 |
| COC(=O)c1ccc2c(C(=Nc3ccc(N(C)C(=O)CN4CCN(C)CC4)cc3)c3ccccc3)c(O)[nH]c2c1 [BIBF1120 (Vargatef)] | -0.322 |
| CC[C@@H]1/C=C(\C)C[C@H](C)C[C@H](OC)[C@H]2O[C@@](O)(C(=O)C(=O)N3CCCC[C@H]3C(=O)O[C@H](/C(C)=C/[C@@H]3CC[C@H](Cl)[C@H](OC)C3)[C@H](C)[C@@H](O)CC1=O)[C@H](C)C[C@@H]2OC [Pimecrolimus] | 0.549 |
| CN(C)CCOc1ccc(-c2nc(-c3ccncc3)c(-c3ccc4c(c3)CC/C4=N\O)[nH]2)cc1 | -0.651 |
| COc1ccc(CCN2CCN(CCCc3ccccc3)CC2)cc1OC | -0.501 |
| CNC(=O)c1cc(Oc2ccc(NC(=O)Nc3cc(C(C)(C)C)nn3-c3ccc4ncccc4c3)c(F)c2)ccn1 [DCC-2036 (Rebastinib)] | -0.203 |
| CCC(C)(C)C(=O)O[C@H]1C[C@@H](C)C=C2C=C[C@H](C)[C@H](CC[C@@H]3C[C@@H](O)CC(=O)O3)[C@H]21 [Simvastatin (Zocor)] | -0.0809 |
| CCc1ccc(CCOc2ccc(CC3SC(=O)NC3=O)cc2)nc1 (stereo not drawn) [Pioglitazone (Actos)] | -0.381 |
| O=C(O)C(Cc1c[nH]c2ccccc12)N1C(=O)c2ccccc2C1=O (stereo not drawn) | -0.283 |
